High-throughput results (PubChem BioAssay)
EPAC1 antagonist – blocks human EPAC1 exchange factor; O95398; EPAC1 GEF assay, Rap1b-BODIPY-GDP exchange fluorescence; Potency, µM (top dose mostly 115 µM), for the others: at the top dose activity change, negative = inhibition, most hits filed as inhibitors; 0.14% of 360,000 active; AID 720709;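 note: plate controls were vehicle for no effect and positive control for full effect; nearly all actives have a fitted effect of over 50% in size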
EPAC1 agonist – agonists of human EPAC1. Potency, µM (titrated, usually from 154 µM), inactives show at the highest dose activation, actives largely listed as activators. EPAC1 agonist qHTS, biochemical assay; response scale: 100% = response to 6.5 mM cAMP. AID 720707. O95398. 0.073% of 360,000 active; note: nearly all actives have a fitted effect of over 60% in size
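Read-out is the fluorescence drop as BODIPY-GDP leaves Rap1B (480 nm excitation, 540 nm emission), recorded every 5 minutes over 30 minutes. Reactions held 100 nM EPAC1, 250 nM Rap1B–BODIPY-GDP and 50 uM GDP, with 6.5 mM cAMP setting full activation.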
EPAC2 ag – agonists of human EPAC2 (RAPGEF4). Q8WZA2. EPAC2 activation, biochemical qHTS; response scale: 100% = 6.5 mM cAMP response. Potency, µM (series often up to 154 µM), without a hit: at the highest dose activation, actives largely listed as activators. 0.079% of 360,000 active. AID 720711; note: nearly all actives have a fitted effect of over 50% in size
Target sequence (Q8WZA2 whole entry, looked up): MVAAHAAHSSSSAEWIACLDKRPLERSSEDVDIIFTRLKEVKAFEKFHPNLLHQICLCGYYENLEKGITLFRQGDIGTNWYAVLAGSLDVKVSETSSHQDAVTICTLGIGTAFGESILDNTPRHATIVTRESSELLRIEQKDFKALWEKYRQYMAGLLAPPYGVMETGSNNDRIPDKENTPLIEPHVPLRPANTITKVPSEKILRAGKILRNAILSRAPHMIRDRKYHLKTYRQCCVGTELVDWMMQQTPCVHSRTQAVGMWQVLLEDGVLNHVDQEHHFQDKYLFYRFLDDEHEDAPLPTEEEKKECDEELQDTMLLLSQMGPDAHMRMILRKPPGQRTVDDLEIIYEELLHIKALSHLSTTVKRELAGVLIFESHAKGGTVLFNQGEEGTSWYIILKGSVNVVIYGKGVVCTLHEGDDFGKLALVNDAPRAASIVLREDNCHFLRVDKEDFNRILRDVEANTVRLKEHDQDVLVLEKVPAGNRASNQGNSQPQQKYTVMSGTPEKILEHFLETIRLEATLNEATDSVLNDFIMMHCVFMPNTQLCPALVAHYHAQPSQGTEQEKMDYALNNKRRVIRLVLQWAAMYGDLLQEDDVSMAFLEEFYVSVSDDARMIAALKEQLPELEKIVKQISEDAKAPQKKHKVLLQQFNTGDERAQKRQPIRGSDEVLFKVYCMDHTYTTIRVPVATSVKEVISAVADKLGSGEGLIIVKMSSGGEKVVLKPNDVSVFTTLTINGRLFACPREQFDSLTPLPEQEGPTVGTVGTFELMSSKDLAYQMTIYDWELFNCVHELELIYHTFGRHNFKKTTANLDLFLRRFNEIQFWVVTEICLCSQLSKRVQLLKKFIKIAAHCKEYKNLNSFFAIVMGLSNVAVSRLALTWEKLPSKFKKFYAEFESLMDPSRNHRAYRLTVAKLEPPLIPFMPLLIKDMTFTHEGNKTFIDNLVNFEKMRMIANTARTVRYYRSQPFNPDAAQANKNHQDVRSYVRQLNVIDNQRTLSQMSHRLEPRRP
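EPAC2 (100 nM) mixed with Rap1B loaded with BODIPY-GDP (250 nM) plus 50 uM unlabeled GDP; compounds pinned in, 5 min RT, then read every 5 min for 30 min (ex 480, em 540 nm). Normalized to cAMP control.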
VDR inh – vitamin D3 receptor (human) inhibition | P11473 | VDR-SRC2-3 peptide fluorescence polarization, 2 h | Potency, µM, for inactives: max response, negative = inhibition, usual class: inhibitors | 0.93% of 400,000 active; note: % is set by controls: 0 for no effect and ±100 for the full control effect
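The screen uses fluorescence polarization to detect compounds that interfere with recruitment of the SRC2-3 coactivator peptide to VDR; plates are read after 2 h at room temperature.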
USP1-UAF1 inh – USP1/UAF1 (human) deubiquitinase inhibition | Potency, µM (titrated, usually from 57.1 µM), inactives show top-dose activity change, negative = inhibition, most hits filed as inhibitors | recombinant USP1/UAF1, Ub-Rhodamine cleavage fluorescence | 0.23% of 390,000 active | O94782; note: % is set by controls: 0 for no effect and ±100 for the full control effect; nearly all actives have a fitted effect of over 60% in size
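In this screen, compounds sit with the deubiquitinase complex (1nM) for 15 min at room temperature before Ub-Rho is added at 150nM final. Fluorescence rise is then followed for 6 reads every 60 seconds.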
EPAC2 antag – blocks human EPAC2 exchange factor; Q8WZA2; 0.18% of 360,000 active; EPAC2 GEF exchange of Rap1B-BODIPY-GDP, fluorescence; Potency, µM (top dose mostly 114 µM), without a hit: top-dose activity, negative = inhibition, most hits filed as inhibitors; note: % is set by controls: 0 for no effect and ±100 for the full control effect; nearly all actives have a fitted effect of over 45% in size
VDR confirm – inhibits human vitamin D receptor, primary hit validation | AID 602199 | Potency, µM, usual class: inhibitors | 89% of 840 active | VDR-coactivator inhibition assay, qHTS confirmation | shares compounds with VDR inh
VDR FP – VDR (human) coactivator binding inhibition, fluorescein polarization | shares compounds with VDR inh | VDR-coactivator binding, fluorescein fluorescence polarization | AID 602200 | 48% of 840 active | Potency, µM (highest dose often 57.1 µM), without a hit: top-dose activity change, negative = inhibition, usual class: inhibitors
VDR bla – inhibits human VDR in beta-lactamase reporter cells; AID 602202; 23% of 840 active; Potency, µM (top dose mostly 46.1 µM), inactives show at the top dose activity change, negative = inhibition, most hits filed as inhibitors; shares compounds with VDR inh; VDR beta-lactamase reporter cells, FRET ratio; cells co-treated with VDR agonist LG190178; note: % is set by controls: 0 for no effect and ±100 for the full control effect
VDR viability – cytotoxic in counter-screen for VDR inhibitors; shares compounds with VDR inh; cytotoxicity counter-screen, cell viability, qHTS; Potency, µM (doses to about 48.3 µM), for inactives: at the top dose activity change, negative = cytotoxicity, hits mostly cytotoxic; 18% of 840 active; AID 602204;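 note: plate controls were DMSO for no effect and high-concentration cycloheximide for full effect; nearly all actives have a fitted effect of over 75% in size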
The depositor's hits bear a star; ? = inconclusive; nt = no result shown. In the library only some 1.2% were active in any assay of this set; here they are far more common. Calls come from the whole dose curve; as a rule, active = well fitted curve in the direction sought with a large enough effect; inconclusive = small, poorly fitted or top-dose-only effect, or another doubt; inactive = no such curve, though single readings can be large; an effect the other way counts as inactive or inconclusive. Potency is the fitted concentration of half-maximal effect.

SMILES | EPAC1 antagonist | EPAC1 agonist | EPAC2 ag | VDR inh | USP1-UAF1 inh | EPAC2 antag | VDR confirm | VDR FP | VDR bla | VDR viability
O=C(NCC1CCCCC1)c1nnc(C(=O)NCC2CCCCC2)c2c1[nH]c1ccccc12 | nt | nt | nt | 7.6% | nt | nt | nt | nt | nt | nt
Cc1ccc(NCc2ccccc2O)cc1 | 4.5% | -1.8% | 3.2% | -5.7% | -15.4% | 4.5% | nt | nt | nt | nt
c1cn2cc(-c3ccc4c(c3)OCO4)nc2s1 | 7.7% | 2.1% | -0.4% | 20µM* | -10.7% | -2.0% | ? | ? | 21.7% | -28.9%
CN1C(=O)C(Cl)(Cl)C(=O)c2ccccc21 | -10.5% | 9.3% | -0.9% | 3.98µM* | -5.1% | 3.5% | 3.36* | ? | 2.9% | -0.9%
Cc1ccc(-n2nnnc2C(Cl)(Cl)c2nnnn2-c2ccc(C)cc2)cc1 | 1.1% | 6.4% | 8.6% | 6.31µM* | -18.0% | 0.6% | 3.36* | ? | ? | ?
CN(c1ccc(Cl)cc1)c1cc(=O)n(C)c2ccccc12 | 6.5% | 0.0% | 11.0% | -2.8% | -19.2% | -9.4% | nt | nt | nt | nt
CCOC(=O)c1c(NC(=O)c2cc(-c3ccc(Cl)cc3)on2)sc(C)c1C | nt | nt | nt | -16.4% | -24.4% | nt | nt | nt | nt | nt
COC(=O)c1sc(=S)n(-c2cc(F)ccc2F)c1N | -7.7% | -5.8% | -3.5% | 79.4µM* | -11.0% | 2.9% | 18.9* | ? | 27.7% | 22.0%
c1cncc(CNc2nc(-c3cccnc3)nc3ccccc23)c1 | -4.8% | 2.9% | 1.9% | -10.8% | -15.2% | 0.7% | nt | nt | nt | nt
CCSc1nnc(NC(=O)c2nc(S(=O)(=O)Cc3ccc(F)cc3)ncc2Cl)s1 | -27.9% | -13.2% | 9.7% | ? | -17.5% | 0.9% | 2.82* | 3.55µM* | 16.4µM* | 18.9µM*
CC(C)c1nnc(NC(=O)c2nc(S(=O)(=O)Cc3ccc(F)cc3)ncc2Cl)s1 | -2.7% | -12.1% | 10.8% | 10µM* | -20.3% | 7.4% | 7.52* | 3.55µM* | 16.4µM* | 10µM*
COC(=O)C1=C(C)NC(C)=C(C(=O)OCCCN2CCC(c3ccccc3)(c3ccccc3)CC2)C1c1cccc([N+](=O)[O-])c1 (stereo unspecified) | nt | nt | nt | -1.3% | nt | nt | nt | nt | nt | nt
CC(=O)C1=C(O)C=C2Oc3c(C(C)=O)c(O)c(C)c(O)c3C2(C)C1=O (stereo unspecified) | nt | nt | nt | -4.5% | nt | nt | nt | nt | nt | nt
O=C1C(Cl)=C(NC(=O)c2ccccc2)C(=O)C(Cl)=C1NC(=O)c1ccccc1 | ? | 16.8% | 10.5% | 35.5µM* | -20.2% | 3.7% | 4.23* | ? | 3.66µM* | 11.6µM*
O=C1NN(c2ccccc2)C(=O)/C1=C\c1cccc(OC(=O)c2cccs2)c1 | -27.3% | 4.3% | 8.7% | 50.1µM* | ? | 15.7% | 8.44* | ? | ? | ?
Cc1cc(SCC(=O)O)nc2ccccc12 | 9.4% | 8.6% | 2.8% | 2.2% | -9.6% | -7.5% | nt | nt | nt | nt
CCOC(=O)c1sc(=S)n(-c2cc(OC)ccc2OC)c1N | -8.2% | 10.6% | -1.5% | 20µM* | -9.1% | -0.2% | 26.7* | 3.55µM* | 17.1% | -26.6%
CN1CCc2cc(O)c(O)cc2C1Cc1ccc(O)c(O)c1 (stereo unspecified) | nt | nt | nt | -10.6% | nt | nt | nt | nt | nt | nt
Oc1ccccc1C=Nc1cccc2ccccc12 | -16.8% | 6.1% | -2.7% | -11.7% | -22.7% | -5.5% | nt | nt | nt | nt
CCOC(=O)C1=C(Cc2ccc(Cl)cc2)C(=O)c2ccccc2C1=O | -15.6% | 5.9% | 6.3% | 6.31µM* | ? | -1.9% | 1.78* | ? | 23.1µM* | ?
Cc1ccc(-c2c(C)n3c4c(=O)n(C)c(=O)n(C)c4nc3n2-c2cccc(O)c2)cc1 | nt | nt | nt | 15.0% | -9.2% | nt | nt | nt | nt | nt
CCOC(=O)/C(=C/c1ccc(OC(F)F)cc1)C1=Nn2c(nnc2-c2ccc(Cl)cc2)SC1 | -14.9% | -8.6% | -13.7% | 8.91µM* | -22.7% | -9.7% | 3.36* | 3.55µM* | ? | 20.6µM*
CC[C@H](C)[C@H](NC(=O)CNC(=O)[C@H](CCCNC(=N)N)NC(=O)[C@H](CO)NC(=O)[C@H](C)NC(=O)[C@H](Cc1ccc(O)cc1)NC(=O)[C@H](Cc1c[nH]c2ccccc12)NC(=O)[C@H](C)NC(=O)[C@@H]1CCCN1C(=O)[C@H](CC(N)=O)NC(=O)[C@@H](NC(=O)[C@H](CC(=O)O)NC(=O)[C@@H]1CCCN1C(=O)[C@@H](N)[C@@H](C)O)[C@@H](C)CC)C(=O)N[C@@H](CCCNC(=N)N)C(=O)N1CCC[C@H]1C(=O)N[C@H](C(=O)NCC(=O)N[C@@H](CCCNC(=N)N)C(=O)N[C@@H](Cc1ccccc1)C(N)=O)C(C)C | nt | nt | nt | 4.2% | nt | nt | nt | nt | nt | nt
O=C(O)COc1ccc(/C=C/C(=O)c2ccc(C3CCCCC3)cc2)cc1 | ? | 9.4% | 5.9% | ? | ? | -6.2% | 7.08* | 12.6µM* | ? | -8.3%
CN1C2CC(OC(=O)[C@H](CO)c3ccccc3)CC1C1OC12 (stereo partly specified) | nt | nt | nt | -0.1% | nt | nt | nt | nt | nt | nt
SMILES | EPAC1 antagonist | EPAC1 agonist | EPAC2 ag | VDR inh | USP1-UAF1 inh | EPAC2 antag | VDR confirm | VDR FP | VDR bla | VDR viability
O=C(NCCc1ccccc1)c1ccc2nc(-c3ccco3)c(-c3ccco3)nc2c1 | ? | 15.7% | 11.2% | ? | -16.0% | -3.2% | 3.55* | 8.91µM* | -0.7% | 12.0%
Cc1ccc(-c2nc3cccc(C)n3c2Nc2ccc(F)cc2)o1 | nt | nt | nt | -9.3% | nt | nt | nt | nt | nt | nt
Cc1ccc(-c2nc3ccccc3nc2-c2ccccc2)cc1 | -39.6% | 11.7% | 10.0% | 2.8% | -12.5% | ? | nt | nt | nt | nt
COc1ccccc1NS(=O)(=O)c1cc(NC(=O)c2cccs2)ccc1N1CCCC1 | -10.3% | 4.4% | 2.5% | 22.4µM* | -27.6% | 3.5% | 5.97* | ? | 10.4% | 0.5%
Cc1ccc(C(=O)/C=C/c2ccc3ncccc3c2)cc1 | -23.4% | 6.4% | 8.2% | 22.4µM* | ? | -9.1% | 11.9* | ? | ? | ?
C=C(C)[C@@H]1C2=CC(C(=O)OC)=C(C[C@@H](C(=C)C)[C@H]3O[C@H]3C3=C[C@H]1OC3=O)O2 | nt | nt | nt | 20µM* | nt | nt | 7.08* | 14.1µM* | ? | 16.8µM*
NC(=S)N=Nc1c(O)n(CC(=O)Nc2ccccc2)c2ccccc12 | 14.5% | -9.5% | -6.6% | 9.9% | -10.7% | -5.0% | nt | nt | nt | nt
COc1ccc(C(=O)/C=C2/C(=O)Nc3ccccc32)cc1 | 3.0% | 8.2% | 14.0% | ? | -15.8% | 0.9% | nt | nt | nt | nt
